Drawing on PubChem BioAssay, this text covers growth inhibition, inhibition and outcome for 18 molecules.

The nature of test [1]: antimalarial activity against Dd2 strain (AID 2302;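 active means growth inhibition above 50% at the single 2 µM test dose, taken to imply half-maximal potency below 2 µM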;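 further: 0% = DMSO untreated growth and 100% = chloroquine plus artemisinin killed control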). The conditions noted are these: P. falciparum Dd2 in RBCs, LDH growth readout, 72 h; at 2 µM; stronger effect = higher value.
Test [2] is described as follows: HepG2 cytotoxicity, primary screen, cytotoxicity control for P. falciparum antimalarial project, cell-based, ATP luminescence (AID 2303;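 active means inhibition above 50%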;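 further: 0% = DMSO wells and 100% = digitonin-killed cells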). The conditions noted are these: HepG2 viability, 24-48 h, at 10 µM, stronger effect = higher value.
For test [3], the target named is L-lactate dehydrogenase (Plasmodium falciparum (isolate CDC / Honduras)) (UniProt Q27743). The test can be described thus: PfLDH activity inhibition – cell lysate, 3D7 strain, counter-screen for P. falciparum growth inhibition project (AID 2304).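 Further: 0% = vehicle and 100% = reference inhibitor.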 The conditions noted are these: P. falciparum 3D7 crude extract, LDH APAD/NBT absorbance; at 2 µM; stronger effect = higher value.

The nature of test [4]: inhibition of 3D7 malaria parasite growth – strain 3D7 (AID 2306).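 Further: 0% = DMSO wells and 100% = chloroquine plus artemisinin control wells.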 The conditions noted are these: P. falciparum 3D7 erythrocytic growth, LDH absorbance, 72 h; at 2 µM; stronger effect = higher value.
The target in test [5] is Calcium-dependent protein kinase 1 (Plasmodium falciparum (isolate 3D7)) (UniProt P62344). The test can be described thus: PfCDPK1 kinase inhibitors, biochemical, TCAMS library (AID 1159585; cut-off not given, nearly all actives have IC50 up to about 0.98 µM;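 further: inhibitors leave more ATP so luminescence rises with inhibition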). The conditions noted are these: recombinant PfCDPK1, Kinase-Glo ATP depletion luminescence.
Test [6] addresses Plasmodium falciparum protein kinase 6 (PK6, PF3D7_1337100) (UniProt Q8IDW1). The test can be described thus: PfPK6 kinase inhibitors, biochemical, TCAMS library (AID 1159586). The following applies: recombinant PfPK6, Kinase-Glo ATP depletion luminescence.
For test [7], the target named is Protein kinase 7 (PK7), Plasmodium falciparum 3D7 (PF3D7_0213400) (UniProt Q7YTF7). As to the kind of experiment: inhibition of Plasmodium PK7 catalytic activity – biochemical, TCAMS antimalarial set, Kinase-Glo luminescence (AID 1159587). The following applies: recombinant PfPK7, Kinase-Glo ATP depletion luminescence.
The target in test [8] is Calcium-dependent protein kinase 4 (Plasmodium falciparum (isolate 3D7)) (UniProt Q8IBS5). As to the kind of experiment: PfCDPK4 kinase inhibitors, biochemical, TCAMS library (AID 1159588; cut-off not given, nearly all actives have IC50 up to about 0.91 µM). The conditions noted are these: recombinant PfCDPK4, Kinase-Glo ATP depletion luminescence.

Unmarked numbers belong to inactive results. For part of these data: Measured potencies and affinities stand elsewhere. The source made the active and inactive calls. Unless noted, how the calls were made is not given here.

Calcium-dependent protein kinase 4 (Plasmodium falciparum (isolate 3D7)), sequence (Q8IBS5 whole entry, looked up): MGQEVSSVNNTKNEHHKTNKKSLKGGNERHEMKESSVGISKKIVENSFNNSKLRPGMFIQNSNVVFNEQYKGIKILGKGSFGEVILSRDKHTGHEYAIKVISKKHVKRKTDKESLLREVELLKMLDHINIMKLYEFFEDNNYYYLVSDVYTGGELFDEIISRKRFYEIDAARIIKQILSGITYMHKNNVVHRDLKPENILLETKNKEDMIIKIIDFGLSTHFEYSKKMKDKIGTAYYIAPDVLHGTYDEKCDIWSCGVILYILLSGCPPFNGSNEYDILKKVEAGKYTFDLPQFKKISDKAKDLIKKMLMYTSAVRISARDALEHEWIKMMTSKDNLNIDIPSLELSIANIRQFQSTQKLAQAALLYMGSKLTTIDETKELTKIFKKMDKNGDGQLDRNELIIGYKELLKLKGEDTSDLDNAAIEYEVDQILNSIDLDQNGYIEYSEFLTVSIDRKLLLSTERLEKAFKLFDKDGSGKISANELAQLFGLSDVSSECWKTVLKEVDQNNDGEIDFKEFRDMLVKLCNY
Calcium-dependent protein kinase 1 (Plasmodium falciparum (isolate 3D7)), sequence (P62344 whole entry, looked up): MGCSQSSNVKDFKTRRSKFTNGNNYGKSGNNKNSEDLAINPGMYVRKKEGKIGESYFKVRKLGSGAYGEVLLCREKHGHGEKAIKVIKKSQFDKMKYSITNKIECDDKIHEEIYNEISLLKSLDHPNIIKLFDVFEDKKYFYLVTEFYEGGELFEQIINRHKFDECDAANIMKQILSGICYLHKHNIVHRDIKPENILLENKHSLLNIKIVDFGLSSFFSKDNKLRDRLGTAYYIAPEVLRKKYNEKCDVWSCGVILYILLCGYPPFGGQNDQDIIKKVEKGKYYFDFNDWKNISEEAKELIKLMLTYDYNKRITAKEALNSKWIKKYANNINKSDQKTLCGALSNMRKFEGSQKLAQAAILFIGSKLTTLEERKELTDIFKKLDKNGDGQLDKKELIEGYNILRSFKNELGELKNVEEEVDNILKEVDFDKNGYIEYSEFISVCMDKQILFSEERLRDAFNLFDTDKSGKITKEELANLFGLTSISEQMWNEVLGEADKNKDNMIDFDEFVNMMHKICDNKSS
L-lactate dehydrogenase (Plasmodium falciparum (isolate CDC / Honduras)), sequence (Q27743 whole entry, looked up): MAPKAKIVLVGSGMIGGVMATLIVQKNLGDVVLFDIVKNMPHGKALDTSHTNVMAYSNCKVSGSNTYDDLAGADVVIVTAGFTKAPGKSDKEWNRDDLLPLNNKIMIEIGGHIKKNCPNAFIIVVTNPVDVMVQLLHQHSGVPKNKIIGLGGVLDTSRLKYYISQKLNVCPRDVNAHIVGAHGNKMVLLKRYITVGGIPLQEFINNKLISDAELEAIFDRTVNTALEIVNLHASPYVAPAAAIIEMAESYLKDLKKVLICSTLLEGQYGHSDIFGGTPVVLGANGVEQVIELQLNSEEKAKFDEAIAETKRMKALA
Protein kinase 7 (PK7), Plasmodium falciparum 3D7 (PF3D7_0213400), sequence (Q7YTF7 1-343): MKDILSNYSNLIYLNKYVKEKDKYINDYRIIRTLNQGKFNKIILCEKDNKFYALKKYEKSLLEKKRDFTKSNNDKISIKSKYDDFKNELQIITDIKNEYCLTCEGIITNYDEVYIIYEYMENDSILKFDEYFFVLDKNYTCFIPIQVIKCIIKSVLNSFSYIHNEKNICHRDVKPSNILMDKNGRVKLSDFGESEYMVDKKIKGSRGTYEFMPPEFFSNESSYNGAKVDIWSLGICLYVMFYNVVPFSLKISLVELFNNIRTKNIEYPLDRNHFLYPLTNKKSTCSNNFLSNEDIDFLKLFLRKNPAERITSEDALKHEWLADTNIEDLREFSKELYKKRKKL
Plasmodium falciparum protein kinase 6 (PK6, PF3D7_1337100), sequence (Q8IDW1 1-305): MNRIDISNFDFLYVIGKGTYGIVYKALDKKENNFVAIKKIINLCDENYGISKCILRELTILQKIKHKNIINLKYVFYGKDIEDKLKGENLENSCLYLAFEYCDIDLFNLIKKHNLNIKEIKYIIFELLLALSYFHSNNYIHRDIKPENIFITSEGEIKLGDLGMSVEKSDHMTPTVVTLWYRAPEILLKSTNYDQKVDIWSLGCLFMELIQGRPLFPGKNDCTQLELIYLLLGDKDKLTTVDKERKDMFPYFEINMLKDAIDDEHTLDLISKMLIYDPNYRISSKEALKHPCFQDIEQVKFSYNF

For `O=C(Nc1cccc(C(F)(F)F)c1)NC1CCN(c2ccnc3cc(Cl)ccc23)CC1`, the growth inhibition in test [1] was 47%; in test [4], 101% (active). Moreover, the inhibition in test [2] is 13%; in test [3], -2%. Further, the outcome in test [5], in test [6], in test [7] and in test [8] was inactive.
In the case of `O=C(NCc1ccc(Cl)c(Cl)c1)c1cc(CNC2CCNCC2)ccc1O`, the growth inhibition in test [1] was 2%; in test [4], 82% (active). The inhibition in test [2] is 2%; in test [3], 4%. The result in test [5], in test [6], in test [7] and in test [8] was inactive.
For the molecule `COc1ccc(CNCc2cccc(-c3ccc(-c4nc5ccccc5[nH]4)s3)c2)cc1`, the growth inhibition in test [1] was 52% (active); in test [4], 90% (active). Further, the results for the inhibition in test [2] and in test [3] were 14% and 0%, respectively. The result in test [5], in test [6], in test [7] and in test [8] was inactive.
As for `O=C(Nc1ccccc1Cl)N(Cc1cc(Cl)cc(Cl)c1)CC(O)COc1ccc(Cl)c(F)c1` (centres undefined), the growth inhibition is 17% in test [1] and 93% (active) in test [4]. The inhibition is 0% in test [2] and 4% in test [3]. For the same molecule, the outcome in test [5], in test [6], in test [7] and in test [8] was inactive.
As for `Cc1[nH]c(C)c(-c2ccc(-c3ccc(F)cc3)nc2)c(=O)c1Br`, the growth inhibition in test [1] was 96% (active); in test [4], 97% (active). Besides, the inhibition in test [2] is 15%; in test [3], 0%. For the same molecule, the result in test [5], in test [6], in test [7] and in test [8] was inactive.
As for `COC(=O)COc1cc(C(=O)NCCCCN2CCC(c3ccc4c(c3OC)CCCC4)CC2)ccc1-c1ccc(Cl)cc1`, the growth inhibition in test [1] is 21%; in test [4], 97% (active). Moreover, the inhibition in test [2] was 32%; in test [3], 2%. The result in test [5], in test [6], in test [7] and in test [8] was inactive.
`O=C(NC1CCN(Cc2ccc(O)cc2)CC1)c1ccc(Cl)c(Cl)c1`: the values for the growth inhibition in test [1] and in test [4] were 3% and 95% (active), respectively. The values for the inhibition in test [2] and in test [3] were 1% and 4%, respectively. In addition, the result in test [5], in test [6], in test [7] and in test [8] was inactive.
Consider `CCN(CC)Cc1ccc2c(=O)cc(CCc3cccc(F)c3F)n(CC(=O)N(Cc3ccc(-c4ccc(C(F)(F)F)cc4)cc3)C(C)C)c2c1`, for which the growth inhibition in test [1] is 63% (active); in test [4], 102% (active). Also, the inhibition in test [2] is 82% (active); in test [3] it was -6%. For the same molecule, the result in test [5], in test [6], in test [7] and in test [8] was inactive.
For the molecule `Cc1[nH]c2ccc(O)cc2c1C1CCN(CCCCCNC(=O)/C=C/c2ccc(Cl)c(Cl)c2)CC1`, the growth inhibition is 1% in test [1] and 101% (active) in test [4]. The inhibition in test [2] was 33%; in test [3] it was 2%. In addition, the result in test [5], in test [6], in test [7] and in test [8] was inactive.
As for `CCOC(=O)c1ccc(OCc2ccc(-c3ccccc3)cc2)cc1`, the growth inhibition in test [1] is -1%; in test [4], 96% (active). Moreover, the figures for the inhibition in test [2] and in test [3] were 18% and 3%, respectively. Further, the result in test [5], in test [6], in test [7] and in test [8] was inactive.
With `COc1cc(Nc2nccc(Nc3ccc4c(C)[nH]nc4c3)n2)cc2ccccc12`, the growth inhibition in test [1] is 82% (active); in test [4] it was 102% (active). For the same molecule, the inhibition in test [2] is 13%; in test [3] it was 5%. Further, the outcome in test [5], in test [6], in test [7] and in test [8] was inactive.
Consider `CCCN(CC1CC1)c1ncc(-c2ccccc2CNCc2ccccc2O)cn1`, for which the growth inhibition in test [1] was 98% (active); in test [4], 100% (active). The figures for the inhibition in test [2] and in test [3] were 4% and -4%, respectively. Besides, the result in test [5], in test [6], in test [7] and in test [8] was inactive.
On to `Cc1c(S(=O)(=O)Nc2ccc3ccn(CCN(C)C)c3c2)sc2ccc(Cl)cc12`, for which the growth inhibition in test [1] is 94% (active); in test [4] it was 98% (active). The inhibition is 15% in test [2] and 0% in test [3]. Besides, the result in test [5], in test [6], in test [7] and in test [8] was inactive.
As to `COc1cc(C(=O)N2CCOC(CCN3CCC(c4ccc(Cl)cc4)CC3)(c3ccc(Cl)c(Cl)c3)C2)cc(OC)c1OC` (centres undefined), the results for the growth inhibition in test [1] and in test [4] were 80% (active) and 91% (active), respectively. Also, the results for the inhibition in test [2] and in test [3] were 44% and 6%, respectively. Also, the result in test [5], in test [6], in test [7] and in test [8] was inactive.
`Cc1nc(Nc2ccc(F)cc2)nc(N2CCc3cc(O)ccc3C2C)c1C` (centres undefined): the growth inhibition was 97% (active) in test [1] and 99% (active) in test [4]. For the same molecule, the inhibition in test [2] was -5%; in test [3], -6%. For the same molecule, the outcome in test [5], in test [6], in test [7] and in test [8] was inactive.
Consider `COc1cc(NC(=O)CCCN2CCN(c3cccc(Cl)c3Cl)CC2)ccc1N1CCN(C(C)C)CC1`, for which the growth inhibition in test [1] was 59% (active); in test [4], 99% (active). In addition, the inhibition in test [2] is 31%; in test [3], 4%. The outcome in test [5], in test [6], in test [7] and in test [8] was inactive.
Turning to `Cc1ccc2nc3c(cc(C(=O)NCCc4ccccc4)c(=N)n3CCCOC(C)C)c(=O)n2c1`, the values for the growth inhibition in test [1] and in test [4] were 12% and 96% (active), respectively. Also, the inhibition in test [2] was 15%; in test [3], 0%. Besides, the result in test [5], in test [6], in test [7] and in test [8] was inactive.
`CCc1cn2c3c(cc(C(=O)N[C@@H](Cc4cccc(F)c4)[C@H](O)CNC4CCOCC4)cc13)N(C)S(=O)(=O)CC2`: the growth inhibition in test [1] and in test [4] was 97% (active) in each case. Also, the inhibition in test [2] and in test [3] was -2% throughout. Besides, the outcome in test [5], in test [6], in test [7] and in test [8] was inactive.
